# High-throughput results (PubChem)
# This is a sample that favours compounds with a hit; in the whole collection about 9.2% have one here.
# FLuc modulator – counter-screen for miR-21 project: firefly luciferase inhibitors or activators; purified FLuc, Km substrates, luminescence inhibition; hit rate 6.9% among 360,000; AID 588342; Potency, µM (doses to about 57.5 µM), for inactives: at the top dose activity change, negative = inhibition, actives largely listed as inhibitors;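 also: plate controls were vehicle for no effect and reference inhibitor for full effect; nearly all actives have a fitted effect of over 55% in size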
# Target sequence (P08659 whole entry, looked up): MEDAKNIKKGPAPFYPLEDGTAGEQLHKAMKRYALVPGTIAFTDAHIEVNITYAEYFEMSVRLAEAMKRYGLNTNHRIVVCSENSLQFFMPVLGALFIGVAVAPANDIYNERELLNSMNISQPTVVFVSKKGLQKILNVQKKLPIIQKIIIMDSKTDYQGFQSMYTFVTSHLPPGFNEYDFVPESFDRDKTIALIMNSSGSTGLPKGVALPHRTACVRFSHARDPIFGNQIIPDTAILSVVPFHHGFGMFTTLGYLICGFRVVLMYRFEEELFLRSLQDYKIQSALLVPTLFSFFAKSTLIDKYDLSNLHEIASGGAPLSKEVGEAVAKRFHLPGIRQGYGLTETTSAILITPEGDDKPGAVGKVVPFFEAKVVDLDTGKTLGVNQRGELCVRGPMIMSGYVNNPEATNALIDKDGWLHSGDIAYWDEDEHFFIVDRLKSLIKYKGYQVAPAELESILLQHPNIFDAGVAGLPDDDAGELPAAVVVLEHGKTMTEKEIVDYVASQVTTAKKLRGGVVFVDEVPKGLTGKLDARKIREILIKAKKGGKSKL
#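 Biochemical qHTS of compounds, final roughly 60 µM downward over six points, against 10 nM purified firefly luciferase using Km concentrations of substrates (10 uM D-luciferin, 10 uM ATP) in Tris acetate pH 7.5 buffer; luminescence output.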
# NPC1 promoter act – activators of NPC1 promoter. Huh7 NPC1 promoter luciferase reporter, 24 h. Potency, µM (series often up to 9.22 µM), without a hit: at the top dose activation, most hits filed as activators. hit rate 2.4% among 320,000; also: % of control where 0% means no effect; nearly all actives have a fitted effect of over 60% in size
#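 Stable NPC1-promoter luciferase Huh7 line; cpd (DMSO) 24 h, 37 °C, 5% CO2; Amplite luciferase reagent 10 min RT; luminescence readout. qHTS format.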
# Rab9 prom act – Rab9 promoter activation; Potency, µM (series often up to 9.22 µM), without a hit: top-dose activation, negative = inhibition, usual class: activators; hit rate 2.8% among 320,000; Huh7 Rab9 promoter-luciferase reporter, luminescence, 24 h; AID 485297; also: % of control where 0% means no effect; nearly all actives have a fitted effect of over 60% in size
#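 Rab9 promoter-driven luciferase in stably transfected Huh7 cells; 1500 cells/well rested 2 h, exposed to compound in DMSO for 24 h at 37 °C, 5% CO2. Luminescence read 10 min after adding luciferase reagent at ambient temperature.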
# SMN2 splice up – enhancers of SMN2 splice variant expression | Potency, µM (highest dose often 46.1 µM), for inactives: at the highest dose activity change, positive = activation, usual class: activators | hit rate 2.8% among 210,000 | HEK293 SMN2-luciferase splicing reporter, luminescence, 30-36 h; also: % of control where 0% means no effect; nearly all actives have a fitted effect of over 55% in size
#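 HEK293 cells carry an SMN2 […]–luciferase reporter in which exon 7 inclusion puts luciferase in frame. Cells were plated 10-12 h before compound addition, then incubated 30-36 h at 37C. ONE-Glo luminescence was read; sodium butyrate at 4.5 mM final served as control.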
# ELG1 DNA repair – ELG1-dependent DNA repair inhibition; HEK293T ELG1-luciferase reporter, luminescence, 16 h; DNA damage induced by 5-fluorouridine; Potency, µM (doses to about 46.1 µM), for the others: at the top dose activity change, negative = inhibition, hits mostly inhibitors; hit rate 2.3% among 330,000; AID 504467; also: % is scaled to controls: 0 for no effect and ±100 for the full control effect; nearly all actives have a fitted effect of over 55% in size
#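 HEK293T cells expressing luciferase-tagged ELG1 (2,000/well) received 5-Fluorouridine plus compound or DMSO for 16 hr at 37 °C. Luciferase was read by ONE-Glo luminescence after 30 min at room temperature.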
# ELG1 genotox – induces genotoxicity in HEK293T cells with luciferase-tagged ELG1; Potency, µM (highest dose often 46 µM), for inactives: at the highest dose activity change, positive = activation, usual class: activators; HEK293T ELG1-luciferase reporter, luminescence, 16 h; hit rate 1.3% among 330,000; AID 504466; also: % of control where 0% means no effect; nearly all actives have a fitted effect of over 60% in size
#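 Reporter readout depends on ELG1 protein level, which increases with genetic stress. After 16 hr compound exposure at 37 °C, luciferase activity was quantified using ONE-Glo.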
# Active calls of the source: *; ? = inconclusive; . = not tested or not shown; [ ] = dose if it differs, or a comment. Calls follow the shape of the dose curve; as a rule, active = well fitted curve in the direction sought with a large enough effect; inconclusive = small, poorly fitted or top-dose-only effect, or another doubt; inactive = no such curve, though single readings can be large; an effect the other way counts as inactive or inconclusive. Potency is read from the fitted curve at half-maximal effect.
SMILES,FLuc modulator,NPC1 promoter act,Rab9 prom act,SMN2 splice up,ELG1 DNA repair,ELG1 genotox
Cc1cc(C(=O)Nc2ccc(S(=O)(=O)N3CCCC3)cc2)no1,3.5%,-2.8%,-1.6%,2.3%,1.2%,3.7%
COc1ccccc1C1OC2=C(Nc3ccc([N+](=O)[O-])cc3N2)C1=O (stereo not given),-0.8%,1.4%,-6.9%,.,23.1µM*,-10.7%
CC(C)CCn1c(O)c(N=Nc2ccccn2)c2ccccc21,-19.1%,-3.5%,1.1%,-8.6%[1.84 µM],?,0.6%
CCOc1ccc(Nc2sc(C(=O)c3cccc(OC)c3)c(N)c2S(=O)(=O)c2ccccc2)cc1,0.4%,.,.,.,.,.
COc1ccc(NC(=O)COC(=O)c2ccc3c(c2)OCO3)c(OC)c1,.,.,.,.,9.9%,25.4%
Cc1cc(C)c2nc(NC(=O)c3ccc([N+](=O)[O-])o3)sc2c1,?,-0.5%,21.0%,.,?,-7.1%
COc1cc(C2Nc3ccc4ncccc4c3C3=C2C(=O)CCC3)cc(OC)c1O (stereo not given),-0.7%,-12.9%,-19.6%,10µM*,15.6%,?
CCOC(=O)CC1C(=O)NCCN1C(=O)COc1ccc(C(C)(C)C)cc1 (stereo not given),1.8%,-5.6%,-1.8%,.,3.1%,-4.5%
CCOc1ccc(CC(=O)NCCc2csc(-c3ccc(C)cc3)n2)cc1,-8.7%,.,.,.,.,.
COc1ccc(C(=O)NN/C(=N/S(=O)(=O)c2ccc(C)cc2)c2ccccc2)cc1,5.36µM*,2.82µM*,2.51µM*,.,?,?
CC(=O)Nc1ccc(/C=N/N2CCCCC2)cc1,26.9µM*,3.16µM*,4.47µM*,14.1µM*,?,?
COc1ccccc1C(=O)Nc1ccc(S(=O)(=O)Nc2ncccn2)cc1,4.1%,.,.,3.4%,.,.
Cc1cc(O)c(C(=O)/C=C/c2cccc([N+](=O)[O-])c2)c(=O)o1,21.3µM*,-12.9%,-15.7%,.,1.1%,1.3%
CCC(=O)Nc1ccc2c(c1)Cc1cc(NC(=O)CC)ccc1-2,1.8%,29.4%,?,.,?,?
O=C(NCCc1cccs1)c1ccc(Cn2c(SCc3ccccc3)nc3cccnc32)cc1,2.69µM*,.,.,.,.,.
Cc1cc(C)cc(NC(=O)c2ccc3c(c2)nnn3C2CCCC2)c1,-8.5%,.,.,.,.,.
Cc1ccc(NC(=O)c2cc3ccccc3o2)cc1S(=O)(=O)N(C)C,0.849µM*,3.16µM*,2.51µM*,12.6µM*,?,2.59µM*
O=C(c1ccc2c(c1)N(Cc1ccccc1F)C(=O)c1ccccc1S2=O)N1CCN(c2ccccc2)CC1 (stereo not given),4.4%,.,.,?,.,.
CN(C)c1ccc(CN(C(=O)c2ccccc2Br)C2CCS(=O)(=O)C2)cc1 (stereo not given),-0.6%,0.7%,-0.7%,.,?,4.8%
O=C(COc1ccccc1[N+](=O)[O-])N1CCC(c2nc3ccccc3o2)CC1,1.2%,.,.,.,.,.
Cc1oc2c(c1C(=O)Nc1cccc(C(=O)O)c1)CCCC2,19µM*,?,?,13.8%,?,?
COCC(=O)N1CCC(Oc2ccc(C(=O)N(C)C(C)c3ccon3)cc2)CC1 (stereo not given),0.0%,1.3%,-0.2%,.,12.1%,10.8%
COc1ccc(-c2cc(C(=O)N3CCCCCC3)c3ccccc3n2)c(OC)c1,-10.6%,-5.7%,-2.2%,.,?,-15.6%
COCCn1c(C)cc(C(=O)COC(=O)c2cc3c(s2)CCC3)c1C,10.7µM*,3.55µM*,3.98µM*,-8.2%,?,?
O=C(/C=C/c1ccccc1[N+](=O)[O-])c1ccc(F)cc1,13.5µM*,14.7%,25.7%,-12.7%,?,?
SMILES,FLuc modulator,NPC1 promoter act,Rab9 prom act,SMN2 splice up,ELG1 DNA repair,ELG1 genotox
Cc1ccc(C(=O)c2coc3ccc(O)cc23)cc1,1.07µM*,?,19.7%,.,?,?
Cc1ccccc1/C(N)=N/OC(=O)c1ccc(F)cc1,1.35µM*,?,?,-3.4%,?,?
O=C(Nc1ccccc1)OCc1cc(-c2ccccc2Cl)on1,13.5µM*,25.2%,3.3%,?,?,20.0%
O=C1CCCN1C(=O)CSc1nnnn1-c1ccccc1,-2.4%,1.5%,-4.1%,.,6.9%,-0.2%
O=C(O)c1ccc(NC(=O)c2ccc(Cl)cc2)c(NC(=O)c2ccc(Cl)cc2)c1,?,-1.0%,21.2%,.,-3.2%,1.6%
CS(=O)(=O)N1CCC[C@@]2(CCN(Cc3ccc(C#N)cc3)C2)C1,.,.,.,-11.6%,.,.
COc1ccc(/C=N/NC(=O)c2ccc(COc3ccccc3Cl)o2)c(OC)c1C,2.5%,-5.9%,-7.4%,-7.8%,-12.1%,14.1%
CCNC(=O)NC(=O)C(C)OC(=O)C(C)(C)Oc1ccc(Cl)cc1 (stereo not given),1.5%,-1.8%,6.8%,-7.9%,3.3%,-2.3%
CCc1ccc(NC(=O)CCC(=O)Nc2nnc(C(F)(F)F)s2)cc1,26.9µM*,20.6%,0.4%,.,14.8%,9.4%
CN(c1ccccc1)S(=O)(=O)c1cccc(NC(=O)c2cc3ccccc3oc2=O)c1,?,?,29.3%,.,?,?
Cc1ccc2oc(C(=O)N(C)Cc3ccon3)c(C)c2c1,10.7µM*,3.16µM*,3.55µM*,.,?,9.2µM*
O=C(Nc1ccc2c(c1)OCCO2)c1ccc2nccnc2c1,3.01µM*,1µM*,0.794µM*,?,?,?
COc1ccccc1OCc1ccc(C(=O)NCc2cccnc2)o1,-0.5%,-3.3%,-6.3%,-8.6%,-10.2%,-1.5%
O=C(O)c1ccc(N/N=C/c2c[nH]c3ccccc23)cc1,0.426µM*,-9.3%,-5.3%,.,?,?
COc1cccc2c1Oc1ncccc1N(C(=O)Nc1cccc(Cl)c1)C2,4.6%,.,.,.,.,.
COc1ccccc1NC(=O)N1CCN(c2ccnc3cc(Cl)ccc23)CC1,-4.7%,-0.4%,-2.6%,.,11.6µM*,-8.9%
COc1cc(C2Nc3ccccc3C(=O)N2c2ccc(Cl)cc2)c(Cl)cc1OCC(=O)O (stereo not given),?,3.16µM*,2.51µM*,12.6µM*,?,?
COCCn1c(=O)c(-c2ccc(OC)cc2)nc2cnc(N3CCNCC3)nc21,.,.,.,-2.4%,.,.
O=C1c2ccccc2C(=O)N1CCCCN(C(=O)c1cc([N+](=O)[O-])ccc1Cl)c1ccc(Cl)cc1,1.0%,-9.2%,-3.0%,-29.9%,20.6µM*,-12.6%
CCS(=O)(=O)N1CCCc2cc(C(=O)Nc3cccc(C(C)=O)c3)ccc21,-6.1%,.,.,.,.,.
Cc1cccc(-c2nc(N3CCN(c4ccc(F)cc4)CC3)c3ccccc3n2)c1,3.4%,.,.,-1.8%,.,.
O=C(N/N=C/c1cc(O)ccc1[N+](=O)[O-])c1ccc2c(c1)OCCO2,0.601µM*,?,2µM*,.,?,?
COc1ccc(NC(=O)c2cccc3ccccc23)cc1,?,14.2%,17.7%,.,6.1%,7.9%
O=S(=O)(c1cccc(Br)c1)N1CCN(c2ccnc3cc(Cl)ccc23)CC1,-2.1%,-3.8%,5.9%,.,-24.6%,-6.8%
